Data taken from PubChem BioAssay AID1851 (National Center for Advancing Translational Sciences (NCATS), 2009).
“And” between values parts separate entries of the source, which are not always exact repeats. Equal values may be shown once. About 5,700 (36%) of roughly 16,000 compounds were called active. Another 24% or so got no clear call; they are omitted. The call rests on the fitted dose curve; in most records, active means well fitted curve in the direction sought with a large enough effect; inconclusive means small, poorly fitted or top-dose-only effect, or effect the other way; inactive means no such curve, though single readings can be large or run the other way. Some of the results follow.

Biological target: Cytochrome P450 1A2 (Homo sapiens) (UniProt P05177)
Assay: Cytochrome panel assay with activity outcomes
Conditions: recombinant CYP, pro-luciferin dealkylation, luminescence, p450-cyp1a2; series mostly up to 57.1 µM; activity, negative = inhibition: at the top concentration
On the % scale 0 is the no-effect control and ±100 the full control effect.

Chain of Cytochrome P450 1A2 (Homo sapiens) (P05177 whole entry, looked up): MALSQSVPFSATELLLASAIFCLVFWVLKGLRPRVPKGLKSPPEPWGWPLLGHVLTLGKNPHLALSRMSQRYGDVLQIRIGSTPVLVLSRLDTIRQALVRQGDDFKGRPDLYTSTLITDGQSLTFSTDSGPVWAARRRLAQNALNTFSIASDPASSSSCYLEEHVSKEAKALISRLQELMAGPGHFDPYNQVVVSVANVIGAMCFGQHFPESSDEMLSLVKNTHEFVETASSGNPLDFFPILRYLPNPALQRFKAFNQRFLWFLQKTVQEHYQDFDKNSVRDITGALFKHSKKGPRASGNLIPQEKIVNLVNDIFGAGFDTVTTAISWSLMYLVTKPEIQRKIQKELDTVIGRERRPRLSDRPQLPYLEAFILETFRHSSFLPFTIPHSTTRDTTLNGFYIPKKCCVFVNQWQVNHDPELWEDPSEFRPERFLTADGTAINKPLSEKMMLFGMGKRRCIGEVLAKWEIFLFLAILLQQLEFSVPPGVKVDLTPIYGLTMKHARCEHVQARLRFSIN

| SMILES | activity, negative = inhibition | AC50 |
| --- | --- | --- |
| COc1cc2c(cc1OC)CN(C(=S)Nc1ccccc1)CC2 | – | 12.6 µM (active) |
| COc1ncc2ncc(=O)n(C3CC3)c2n1 | – | 10 µM (active) |
| COc1ccc(CNn2c(C)nc3ccccc3c2=O)cc1 | – | 12.6 µM (active) |
| CO[C@]1(C2=NCCN2)COc2ccccc2O1 | -19% (inactive) | – |
| CCCC[C@H](CC)CN1CN(C[C@@H](CC)CCCC)CC(C)(N)C1 | -9.62% [at 25.6 µM] (inactive) | – |
| O=C(O)[C@@H](c1ccccc1)[C@@H](C(=O)O)c1ccccc1 | -12% [at 2.29 µM] (inactive) | – |
| O=C(CN(c1ccccc1)S(=O)(=O)c1ccccc1)NCCSCc1ccco1 | -14.5% (inactive) | – |
| CO[C@H]1COC(=O)[C@H]2CCCN2C(=O)C/C=C\[C@@H](C)[C@H](OC)COC(=O)[C@@H](OCc2ccccc2)/C=C\[C@@H]1C | -3.46% [at 11.4 µM] (inactive) | – |
| Fc1ccc(-c2cn3cc(C(F)(F)F)cc(Cl)c3n2)cc1 | – | 0.891 µM (active) |
| COC(=O)Cn1cnc(=O)c(C#N)c1/C=C/N(C)C | -9.35% (inactive) | – |
| COc1ccc(-c2nc3cnc(Nc4cccc(OC)c4)nc3n(Cc3cccs3)c2=O)cc1 | -12.7% (inactive) | – |
| CCc1cc(C(c2ccccc2OC)N2CCOCC2)c(NC(=O)c2ccccc2)s1 (stereo unspecified) | -23.9% (inactive) | – |
| Cc1ccc(Cl)cc1-n1c(=O)cc(N2CC(C)OC(C)C2)[nH]c1=O (stereo unspecified) | -1.42% (inactive) | – |
| Cc1ccc(=O)n(-c2ccccc2)c1 | – | 31.6 µM (active) |
| Cn1c([N+](=O)[O-])cnc1CN1CCN(CCO)CC1 | 9.16% [at 2.29 µM] (inactive) | – |
| O=C(O)C1CCC(=O)N(C2CC2)C1c1ccccc1 (stereo unspecified) | 10% (inactive) | – |
| CCN(CC)c1ccc2c(Cl)cc(=O)oc2c1 | – | 0.891 µM (active) |
| C#CCCCO/N=C1/C[C@@H](O)[C@@H](O)[C@@H]2[C@@H]3C(=O)N(Cc4ccccc4)C(=O)[C@H]3CC[C@@H]12 | 6.78% [at 11.4 µM] (inactive) | – |
| COc1cc([C@H](O)C(=O)O)ccc1O | -11.9% (inactive) | – |
| O=C(Nc1cccc2[nH]ncc12)c1ccc(F)cc1 | – | 7.08 µM (active) |
| Cc1ccc(OCC(=O)NNC(=O)CCC(=O)Nc2ccc(C)cc2C)cc1 | -2.46% (inactive) | – |
| COc1ccccc1CN1CCC2(CC1)CCN(S(=O)(=O)c1ccccc1)CC2 | -1.13% (inactive) | – |
| Nc1ccc(C(=O)C[C@H](N)C(=O)O)cc1O | -4.16% [at 11.4 µM] (inactive) | – |

| SMILES | activity, negative = inhibition | AC50 |
| --- | --- | --- |
| O=C(NCc1cccnc1)C1COc2ccccc2O1 (stereo unspecified) | – | 15.8 µM (active) |
| CN1CCN(c2ccc([N+](=O)[O-])cc2C(=O)N2CCOCC2)CC1 | -4.87% (inactive) | – |
| Cc1ccc(C(c2nnnn2C2CCCC2)N2CCN3CCCC3C2)cc1 (stereo unspecified) | 1.2% (inactive) | – |
| CCOC(=O)c1ccc(N)cc1 | – | 2 µM (active) |
| C=C(Br)CN(C)CC(=C)Br | -4.98% [at 11.4 µM] (inactive) | – |
| COC(=O)[C@@H]1CC[C@H](C)[C@@H](c2ccc(C)cc2)N1C(=O)c1ccc(/C=N\O[C@@H](C)CN2CCCCc3nc(C)c(C)cc32)cc1 | -5.58% [at 11.4 µM] (inactive) | – |
| CN(C)c1ncc2ncc(=O)n(C)c2n1 | – | 6.31 µM (active) |
| Cc1[nH]c(N)nc(=S)c1CCC(=O)O | -11.2% [at 11.4 µM] (inactive) | – |
| CCNC(=O)NC1(C(=O)Nc2ccc3c(c2)OCCO3)CCCCC1 | 15.2% (inactive) | – |
| O=C(N/N=C/c1ccccn1)c1ccco1 | – | 15.8 µM (active) |
| Cc1ccccc1N(C(=O)Cc1cccs1)C(C(=O)NCC1CCCO1)c1cccnc1 (stereo unspecified) | -0.125% (inactive) | – |
| CC(=O)OC[C@@H]1O[C@@H](O/N=C2/C[C@@H](O)[C@@H](O)[C@@H]3[C@@H]4C(=O)N(Cc5ccccc5)C(=O)[C@H]4CC[C@@H]23)[C@H](OC(C)=O)[C@H](OC(C)=O)[C@@H]1OC(C)=O | -3.54% [at 11.4 µM] (inactive) | – |
| CSc1nsc(SC)c1NC(=O)Nc1ccccn1 | – | 2.51 µM (active) |
| COc1cc(C(=O)NCCC(=O)NCc2ccc3c(c2)OCO3)cc(OC)c1OC | – | 20 µM (active) |
| O=C(NCCN1CCOCC1)c1nn2c(c1Cl)NC(c1ccccc1)CC2C(F)(F)F (stereo unspecified) | 0.473% (inactive) | – |
| COc1ccc(C(C(=O)NCc2ccccc2)N(Cc2cccs2)C(=O)c2cnccn2)cc1 (stereo unspecified) | 7.23% (inactive) | – |
| Cc1cccc(Nc2ccncc2S(=O)(=O)NC(=O)NC(C)C)c1 | -15.6% [at 25.6 µM] (inactive) | – |
| CCOC(=O)c1[nH]c2cc(OC)c(OC)cc2c1NC(=O)c1ccc2c(c1)OCO2 | – | 2.24 µM (active) |
| CCON=C1C(C)(C)C(C)(C)C(C)(C)C1(C)C | -12% [at 11.4 µM] (inactive) | – |
| O=C(NNS(=O)(=O)c1cc(Cl)cc(Cl)c1)c1sccc1-n1cccc1 | – | 2 µM (active) |
| CCCNC(=O)OC[C@@H]1O[C@H](c2ccccc2)C=C[C@@H]1Oc1ccc(OC)cc1 | -7.29% [at 11.4 µM] (inactive) | – |
| O=C(CCc1ccc(O)cc1)c1c(O)cc(O)cc1O | – | 6.31 µM (active) |
| COCC(=O)N1CCN(c2ccc([N+](=O)[O-])cc2)CC1 | -1.44% (inactive) | – |

| SMILES | activity, negative = inhibition | AC50 |
| --- | --- | --- |
| Cc1ccc2nc(N/N=C\c3cccc(C)n3)cc(C)c2c1 | – | 0.631 µM (active) |
| CC1=C(C#N)C(NC(=O)C2CCCCC2)(C(F)(F)F)C(=O)N1 (stereo unspecified) | -19.3% (inactive) | – |
| COc1ccc(C(=O)NN)cc1COc1ccc(Br)cc1 | – | 0.2 µM (active) |
| N#Cc1cccc(-c2nc(NCc3cccs3)c3ccccc3n2)c1 | – | 0.316 µM (active) |
| CC1(C)NC(=O)N(c2ccc([N+](=O)[O-])c(C(F)(F)F)c2)C1=O | – | 3.16 µM (active) and 2.51 µM (active) |
| CS(=O)(=O)N1CCC[C@@]2(CCN(C(=O)Nc3ccccc3)C2)C1 | -16.3% (inactive) | – |
| CCOC(=O)c1cnc2cc(-c3ccc(C)cc3)nn2c1-c1ccccc1 | – | 2.24 µM (active) |
| NC(=S)N/N=C/c1ccccc1OCc1cccc(Cl)c1 | – | 2.24 µM (active) |
| O=C(O)[C@@H]1CCCN1 | -12% [at 11.4 µM] (inactive) | – |
| CC(=O)Nc1ccc(NC2=Nc3ccccc3N3C2=Nc2c(c(C)nn2-c2ccccc2)C3c2ccccc2)cc1 (stereo unspecified) | 4.37% (inactive) | – |
| COC(=O)[C@H](Cc1ccccc1)NC(=O)N1CCN(Cc2ccccc2)CC1 | -17.5% (inactive) | – |
| COc1cccc2cc3c(=O)oc4ccccc4c3nc12 | – | 0.0891 µM (active) |
| O=C(COC(=O)c1cccc(S(=O)(=O)N2CCN(c3ccccc3)CC2)c1)NCc1ccco1 | -14.6% (inactive) | – |
| O=C1c2ccccc2-c2n[nH]c3cccc1c23 | – | 0.0158 µM (active) |
| C/C(CCC(=O)OC[C@@H]1O[C@H](C#Cc2ccccc2)C=C[C@@H]1Oc1ccc(C)cc1)=N/O[C@@H](C)c1cn([C@H](CO)Cc2ccccc2)nn1 | -3.36% [at 11.4 µM] (inactive) and -0.528% [at 11.4 µM] (inactive) | – |
| COc1cc2nc(SCc3ccc(Cl)cc3Cl)n(Cc3cccs3)c(=N)c2cc1OC | – | 5.01 µM (active) |
| Cc1cc(C)nc(NN2C(=O)/C(=C/c3ccccc3)SC2=S)n1 | -1.03% (inactive) | – |
| Cc1ccc2[nH]c3c(c2c1)CN(C(=O)CN1c2ccc(F)cc2CCC1C)CC3 (stereo unspecified) | – | 5.62 µM (active) |
| O=c1c(-c2ccc(F)c(F)c2)nc2cncnc2n1C1CC1 | – | 0.1 µM (active) |
| COc1ccc(-n2c(=O)c(C)nc3cnc(OC)nc32)cc1 | -21.9% (inactive) | – |
| O=C(Oc1ccccc1)N1CCC2(CC1)CCN(c1ccncc1)CC2 | -10.5% (inactive) | – |
| COC(=O)C/C=C\[C@H](C)[C@@H](OC)c1ccccc1Br | -0.474% [at 11.4 µM] (inactive) | – |
| COc1cc2c(cc1C(F)(F)F)N(C(=O)Nc1cc(F)cc(-c3cccnc3)c1)CC2 | – | 0.316 µM (active) |

| SMILES | activity, negative = inhibition | AC50 |
| --- | --- | --- |
| COCCn1c(=O)c(-c2ccc(F)cc2)nc2cnc(Oc3ccccc3)nc21 | – | 0.794 µM (active) |
| C/C(=N\NC(=O)c1ccc(Cl)cc1)c1cccc(NC(=O)C(C)C)c1 | – | 3.55 µM (active) |
| Cc1ccc(C2C3=C(CCCC3=O)Nc3nc(SCC(=O)NCc4ccco4)[nH]c(=O)c32)cc1 (stereo unspecified) | -17.4% (inactive) | – |
| Cc1ccc(-c2n[nH]c(=S)n2/N=C/c2cccn2C)cc1 | – | 3.55 µM (active) |
| c1ccc([P+](CC[P+](c2ccccc2)(c2ccccc2)c2ccccc2)(c2ccccc2)c2ccccc2)cc1 | -7.8% [at 11.4 µM] (inactive) | – |
| COc1cccc(/C=N/NC(=O)c2cc(-c3cccn3C)n[nH]2)c1 | – | 6.31 µM (active) |
| COc1ccc(NC(=O)C2(c3ccc(NC(=O)c4ccc(C)cc4)cc3)CCCC2)cc1 | 5.17% (inactive) | – |
| O=C(Nc1ccccc1)c1cc(-c2ccccc2Cl)no1 | – | 0.794 µM (active) |
| COc1ccc(C2/C(=C(/O)c3ccccc3)C(=O)C(=O)N2c2ccccn2)c(OC)c1 (stereo unspecified) | -28.1% (inactive) | – |
| CCOC(=O)Cc1csc(NC(=O)CCCCCN2C(=O)c3ccccc3C2=O)n1 | – | 1.78 µM (active) |
| c1ccc(Nc2ncnc3ccc(-c4cccnc4)cc23)cc1 | – | 0.0794 µM (active) |
| CCC(NC(=O)c1ccccc1NC(=O)c1ccco1)C(=O)NC1CCCCC1 (stereo unspecified) | -16.4% (inactive) | – |
| O=c1c2c(nc3c(-c4ccccc4)c[nH]n13)CCC2 | – | 5.62 µM (active) |
| c1ccc(CSc2ncnc3c2sc2nc(N4CCOCC4)c4c(c23)CCCC4)cc1 | -8.51% (inactive) | – |
| CCOCCCNC(=O)CCS(=O)(=O)Cc1ccc(C)cc1 | -7.44% (inactive) | – |
| Cc1ccc(C)c(/C(=N\N=C(N)N)C2CC2)c1 | 1.09% [at 2.29 µM] (inactive) | – |
| Cc1ccccc1NC(=O)/C(=C/c1ccccc1)c1ccccc1 | – | 5.01 µM (active) |
| Clc1ccc(-c2nnc(-c3ccc(Br)cc3)c(N3CCSCC3)n2)cc1 | – | 1.12 µM (active) |
| Cn1cccc1C(=O)N1CCC[C@@]2(CCN(Cc3nccs3)C2)C1 | -7.87% (inactive) | – |
| CC(=O)N1N=C(c2cccc([N+](=O)[O-])c2)OC1c1ccc(Cl)cc1Cl (stereo unspecified) | – | 2.51 µM (active) |
| COCCN1C(=O)c2ccccc2C(C(=O)Nc2ccc3c(c2)OCCO3)C1c1ccc(F)cc1 (stereo unspecified) | -3.22% (inactive) | – |
| O=C(COc1ccc([N+](=O)[O-])cc1)NN=C1CCCC1 | – | 12.6 µM (active) |
